From PubChem BioAssay (NCI)
This is part of a sample that, as a whole, favours compounds with a hit. Of some 79,000 tested, about 15% had one in any assay. The source made the active and inactive calls. Rule as the data show it: active = growth inhibition above about 70%; inactive = the rest.

Key:
[1] = NCI Yeast Anticancer Drug Screen. Data for the rad50 strain (AID 155);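 also: 0% = growth of vehicle-only cultures of the same strain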; conditions: S. cerevisiae rad50 strain growth inhibition; at 50.0 µM; stronger effect = higher value
Procedure, shortened: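 Cells are treated with compound, grown, and their growth is then scored against vehicle-only cultures of the same repair-deficient yeast strain.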

[2] = NCI Yeast Anticancer Drug Screen. Data for the mec2-1 strain (AID 157); conditions: S. cerevisiae mec2-1 strain, at 50.0 µM, stronger effect = higher value
Procedure, shortened: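 Each compound was tested on mec2-1 yeast, a strain altered in DNA damage repair or cell cycle control. Growth inhibition is reported relative to vehicle.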

[3] = NCI Yeast Anticancer Drug Screen. Data for the sgs1 mgt1 strain (AID 161);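 also: 0% = growth of cultures given vehicle only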; conditions: S. cerevisiae sgs1 mgt1 strain, at 50.0 µM, stronger effect = higher value
Procedure, shortened: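 Inhibition of yeast growth, normalised to vehicle-treated controls, is reported for a strain bearing genetic alterations in DNA damage repair.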

[4] = NCI Yeast Anticancer Drug Screen. Data for the cln2 rad14 strain (AID 165);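 also: 0% = growth equal to vehicle treated cultures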; conditions: S. cerevisiae cln2 rad14 strain, at 50.0 µM, stronger effect = higher value
Procedure, shortened: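 Test compounds were added to cln2 rad14 yeast cultures; inhibition of growth was then determined by comparison with vehicle treatment.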

[5] = NCI Yeast Anticancer Drug Screen. Data for the bub3 strain (AID 167); conditions: S. cerevisiae bub3 mutant strain, at 50.0 µM, stronger effect = higher value
Procedure, shortened: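 Part of a panel of yeast mutants defective in DNA damage repair or cell cycle regulation. Each strain is grown with compound, and inhibition is calculated relative to solvent-treated cultures.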

[6] = NCI Yeast Anticancer Drug Screen. Data for the mlh1 rad18 strain (AID 175); conditions: S. cerevisiae mlh1 rad18 strain growth inhibition; at 50.0 µM; stronger effect = higher value
Procedure, shortened: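 Inhibition values reflect reduced growth of mutant yeast versus vehicle-treated controls following compound exposure; the mutations affect DNA damage repair.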

Measured: growth inhibition

CCc1c2cc(OC)c(OC)cc2cc2c3cc(OC)c(OC)cc3cc[n+]12 (tested in a mixture with another compound)
inactive: [1] -23.1% | [2] -22.4% | [3] -20.1% | [4] -20.9% | [5] -42% | [6] -11.7%

CSc1ccc(NC(=O)Nc2cc(C)ccc2Cl)cc1
inactive: [1] -2.05% | [2] 23% | [3] 25.9% | [4] -4.05% | [5] 41.1% | [6] 19.6%

CC(=O)OCCOC1c2ccccc2-c2ccccc21
inactive: [1] 7.1% | [2] -2.75% | [3] 18.2% | [4] 18.6% | [5] 25.3% | [6] 13.8%

CC1=C(C)OCC1
inactive: [1] 8.9% | [2] 4% | [3] 9.25% | [4] 7.85% | [5] 4.2% | [6] 5.5%

O=C(O)/C=C/c1ccc(C(NC(=O)N2C(=O)C=CC2=O)NC(=O)N2C(=O)C=CC2=O)cc1
inactive: [1] 37.8% | [2] 15.8% | [3] 42.3% | [4] 15.7% | [5] 13.3% | [6] 19%

CC(C)=C=CC(C)(C)NS(=O)(=O)NC(C)(C)C=C=C(C)C
inactive: [1] 12.5% | [2] -9.85% | [3] 2.4% | [4] 3.35% | [5] -16.6% | [6] 8.35%

CC1=CCCCC1=O
inactive: [1] -7.25% | [2] -4.35% | [3] 5.6% | [4] 2.4% | [5] -12.9% | [6] -4.15%

CC1=CCC(CC(=O)O)C1(C)C (configuration not stated)
inactive: [1] 10.2% | [2] 2.05% | [3] -2.85% | [4] 4.3% | [5] 6.55% | [6] -5%

NC(=O)CO
inactive: [1] 22.2% | [2] -15.9% | [3] 17.6% | [4] 5.35% | [5] 5.7% | [6] 19.5%

O=c1[nH]c2cc([N+](=O)[O-])ccc2nc1/C(=N/Nc1ccccc1)C(O)c1ccc(Cl)cc1Cl (configuration not stated)
inactive: [1] 41% | [2] 3.6% | [3] -11.6% | [4] -20.2% | [5] -7.3% | [6] 34.7%

Cc1cc(C(=O)c2ccccc2)ccc1[N+](=O)[O-]
inactive: [1] 23.1% | [2] -11% | [3] -7.35% | [4] -0.5% | [5] -0.65% | [6] 7.1%

CC(=O)OC(OC(C)=O)c1ncccc1C(=O)OC(C)C
inactive: [1] -14.6% | [2] -13.2% | [3] -14.7% | [4] 10.8% | [5] -8.45% | [6] -21.7%

Nc1cc(Cl)c2c(c1)C(=O)c1ccccc1-2
inactive: [1] -2.45% | [2] 0.7% | [3] -3.95% | [4] -5.3% | [5] -5.3% | [6] -5.4%

CC1C=CC(C)N(c2nnnn2C)N1c1nnnn1C (configuration not stated)
inactive: [1] -11.6% | [2] 9.75% | [3] 14.9% | [4] -6.3% | [5] -2.6% | [6] -3.9%

c1ccc2c(c1)cc1n2CCc2c-1[nH]c1ccccc21
inactive: [1] 26.2% | [2] 18.6% | [3] 4.2% | [4] 18.1% | [5] 19.9% | [6] 20.9%

CC(=O)/C(=C/c1ccc(F)cc1)C(=O)CCN(C)C
inactive: [1] 8.15% | [2] 16.6% | [3] 20.9% | [4] 9.55% | [5] -11.5% | [6] -22.2%

COC1CCC(O)C(C=Nc2ccccc2)C1 (configuration not stated)
inactive: [1] 4.8% | [2] -1.85% | [3] -11.8% | [4] 4.35% | [5] 8.5% | [6] -18.8%

Cc1cccc(C)c1NC(=O)Nc1cccc(Cl)c1
inactive: [1] 6.3% | [2] 15.6% | [3] 7.7% | [4] -0.5% | [5] 11% | [6] -0.8%

COC1(OC)C(c2ccco2)C(C#N)(C#N)C1(OC)OC (configuration not stated)
inactive: [1] -5.65% | [2] -1.95% | [3] -8.05% | [4] -38% | [5] -4.85% | [6] -0.9%

Nc1nc(F)nc2c1ncn2C1OC(CO)C(O)C1O (configuration not stated)
inactive: [1] -10.3% | [2] 2.25% | [3] 8.25% | [4] 0.1% | [5] 2.15% | [6] -12.2%

O=C(COc1ccc(Cl)cc1C(=O)O)NCc1ccc([N+](=O)[O-])cc1
inactive: [1] -9.45% | [2] 8.1% | [3] 20.8% | [4] -10.9% | [5] -9.85% | [6] -24.6%

Nc1cc(C(=O)c2ccccc2C(=O)O)ccc1Cl
inactive: [1] -34.3% | [2] -46.7% | [3] -8.3% | [4] 6.65% | [5] -28.8% | [6] -15.9%

Cc1onc(-c2c(Cl)cccc2Cl)c1C(=O)Nc1ccc(Cl)c(Cl)c1Cl
inactive: [1] -12.4% | [2] -14.7% | [3] -3.2% | [4] 12.1% | [5] 2.25% | [6] -8.25%

CC(C)(C)NC(=O)NCc1cccc(Cl)c1
inactive: [1] 0.25% | [2] -19.6% | [3] -4.15% | [4] -36.1% | [5] -3% | [6] -3.25%

O=C(Nc1cccc2c1C(=O)c1cc(Cl)ccc1C2=O)c1ccccc1
inactive: [1] -2.7% | [2] 0.1% | [3] 4% | [4] -38.9% | [5] 5% | [6] -2.3%

O=S(=O)(O)CCCCO
inactive: [1] 4.4% | [2] -29.9% | [3] 0.9% | [4] 22.2% | [5] 6.15% | [6] 10.2%

COc1cc2oc(=O)ccc2cc1CC=C(C)C
inactive: [1] -16.1% | [2] -26.2% | [3] -4.1% | [4] -6.35% | [5] 2.95% | [6] -21.8%

COC(=O)COc1cc2c(cc1C(C)c1ccc(O)cc1)OCO2 (configuration not stated)
active: [1] 98.8% | [2] 98.5% | [3] 99% | [4] 99.1% | [5] 99.2% | [6] 98.7%

CN1C(=O)CC(c2ccc(Cl)cc2)C1=O (configuration not stated)
inactive: [1] 21.4% | [2] 21.4% | [3] -0.65% | [4] 2.5% | [5] -3.75% | [6] 2.65%

CC[n+]1c(C)sc2cc(Cl)c(-c3ccccc3)cc21
inactive: [1] 23.4% | [2] 17.2% | [3] 30.4% | [4] -6.25% | [5] -3.25% | [6] 34.1%

O=C(O)C1[N-]CCNC1C(=O)O.[O]=[V][OH] (configuration not stated)
inactive: [1] -10.7% | [2] -2.4% | [3] -4.6% | [4] -16.9% | [5] -2.25% | [6] -5.05%

CSC(=N\N=C(/C)c1ccc(Br)cc1)/N=C/N(C)C
inactive: [1] 46.2% | [2] 23.2% | [3] 55.5% | [4] 19% | [5] 28.1% | [6] 31.7%

CCOC(=O)C1=C(C)Oc2cc3c(cc2C1c1cc(OC)c(O)c(OC)c1)OCO3 (configuration not stated)
inactive: [1] 33.8% | [2] 1.65% | [3] 38.5% | [4] 9.75% | [5] 27.4% | [6] 50.5%

ClCCCc1ccccc1C1=NCCc2ccccc21
inactive: [1] 28.4% | [2] 19% | [3] -14.5% | [4] 3.25% | [5] -14.7% | [6] 9.9%

O=C(O)c1nc(-c2ccccc2)[nH]c1C(=O)O
inactive: [1] 20.5% | [2] 5.6% | [3] 12.8% | [4] -15.8% | [5] 30.6% | [6] 24.4%

NC(CCCCN=Cc1nc(-c2ccccc2)oc1O)C(=O)O (configuration not stated)
inactive: [1] -33.6% | [2] -52.3% | [3] -50.6% | [4] 21.4% | [5] -27.7% | [6] -47.5%

N#CC1CC=CCC1 (configuration not stated)
inactive: [1] 19.4% | [2] 4.95% | [3] 0.35% | [4] 15.2% | [5] -12.9% | [6] -5.65%

COC(=O)/C=C/c1c(=O)c(C(=O)OC)cn2cnc3nc[nH]c3c12
inactive: [1] -14.5% | [2] 2.35% | [3] -20.6% | [4] -13.3% | [5] -5.9% | [6] -5.8%

O=C(O)c1c[nH]c2cc(O)ccc2c1=O
inactive: [1] -0.5% | [2] 3.3% | [3] -4.75% | [4] -6.5% | [5] 15.3% | [6] -2.7%

O=[N+]([O-])c1ccc(NC(=S)Nc2ccc([N+](=O)[O-])cc2)cc1
inactive: [1] 5.05% | [2] -17.6% | [3] -1.1% | [4] -25.8% | [5] 5.7% | [6] 2.75%

CCCCCC(=O)NC1CCCCC1
inactive: [1] 5.55% | [2] 13.6% | [3] 8.15% | [4] -7.4% | [5] -30.6% | [6] 15.5%

C(=C(/C=C/C(=C/c1ccccc1)c1ccccc1)c1ccccc1)\c1ccccc1
inactive: [1] 33.5% | [2] 13.8% | [3] -11.7% | [4] -59% | [5] 0.65% | [6] -0.65%
